Bioassay records as filed in PubChem.
PLC-beta3 inh: human PLC-beta3 inhibitors, primary screen, biochemical, fluorescence; AID 720704, 2013; actives 0.18% (n = 370,000); inhibition, % at 12.2 µM; Purified PLC-beta3, fluorogenic substrate;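 also: 0% = median of compound wells on plate and 100% = full blocker control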
ADAM17 inh: ADAM17 inhibitors, primary screen, biochemical, QFRET; AID 720648, 2013; actives 0.83% (n = 370,000); recombinant ADAM17, EDANS/DABCYL FRET peptide cleavage; inhibition, % at 6.95 µM;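 active = inhibition above the mean of compounds lying between control limits plus 3 SD, set per campaign, cut at about 8.5% in these data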;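 also: 0% = DMSO-only wells as the low control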
PLC-gamma1 inh: PLC-gamma1 enzyme inhibitors, primary screen, biochemical, fluorescence, purified enzyme. 1-phosphatidylinositol 4,5-bisphosphate phosphodiesterase gamma-1 (Homo sapiens), P19174. fluorogenic substrate. inhibition, % at 12.2 µM. actives 0.84% (n = 370,000). AID 720700, 2013; in the data active = inhibition above about 9.5%
HGIII-sPLA2 inh: human group III sPLA2 inhibitors, primary screen, biochemical, QFRET, BODIPY PC-A2 liposome substrate; QFRET BODIPY PC-A2 liposome hydrolysis, fluorescence; inhibition, % at 12.2 µM; actives 0.56% (n = 370,000);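 active = inhibition above mean plus 3 SD of compounds lying within the high and low control bounds, cut at about 19% in these data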;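 also: 0% = median of test compound wells and 100% = no enzyme DMSO wells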
ADAM10 inh: human ADAM10 inhibitors, primary screen, biochemical, QFRET, HTS | Disintegrin and metalloproteinase domain-containing protein 10 (Homo sapiens), O14672 | recombinant ADAM10, EDANS/DABCYL FRET peptide cleavage, 3 h | inhibition, % at 7 µM | actives 0.62% (n = 370,000);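 active = inhibition above a per-campaign cutoff equal to the mean of compounds falling between control-based bounds plus 3 SD, cut at about 20% in these data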;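 also: 0% = DMSO wells while the 100% control is not disclosed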
Target sequence (O14672 214-748 limits assumed): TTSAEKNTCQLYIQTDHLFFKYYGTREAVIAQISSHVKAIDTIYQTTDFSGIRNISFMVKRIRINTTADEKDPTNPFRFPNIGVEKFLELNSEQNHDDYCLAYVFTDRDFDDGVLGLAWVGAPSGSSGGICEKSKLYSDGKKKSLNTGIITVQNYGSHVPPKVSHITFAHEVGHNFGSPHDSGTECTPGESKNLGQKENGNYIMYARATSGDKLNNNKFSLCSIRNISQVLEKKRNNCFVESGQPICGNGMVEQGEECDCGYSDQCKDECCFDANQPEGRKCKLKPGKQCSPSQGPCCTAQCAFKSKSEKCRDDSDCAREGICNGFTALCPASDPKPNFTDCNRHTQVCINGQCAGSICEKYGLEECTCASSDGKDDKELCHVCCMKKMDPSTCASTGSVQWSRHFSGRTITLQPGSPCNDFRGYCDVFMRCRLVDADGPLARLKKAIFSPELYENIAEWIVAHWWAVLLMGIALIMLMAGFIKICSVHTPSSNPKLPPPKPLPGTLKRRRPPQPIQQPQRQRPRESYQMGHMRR
proKLK7 act: proKLK7 zymogen activators, primary screen, biochemical, fluorescence intensity. Kallikrein-7 (Homo sapiens), P49862. purified proKLK7, EDANS-DABCYL substrate fluorescence; 100% is mature enzyme control, 0% vehicle. activation, % at 7 µM. actives 0.9% (n = 370,000). AID 652039, 2013;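 active = activation above the mean of all tested compounds plus 3 SD, computed per campaign excluding outliers beyond control limits, cut at about 13% in these data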
PLCg1 ctr: PLC-gamma1 enzyme inhibitors, counter-screen for PLC-beta3 inhibitor project, biochemical, fluorescence. shares compounds with PLC-gamma1 inh. purified PLC-gamma1, fluorogenic substrate. inhibition, % at 12.3 µM. actives 3.1% (n = 3,300); in the data active = inhibition above about 9.5%
PLCb3 confirm: PLC-beta3 inhibitor confirmation, biochemical, fluorescence, purified enzyme. fluorogenic substrate fluorescence. inhibition, % at 12.3 µM. actives 1% (n = 3,300). shares compounds with PLC-gamma1 inh. AID 743261, 2014
Numbers without * were called inactive. This is a sample that favours compounds with a hit; in the whole collection about 3.4% have one here. Rule as the data show it, unless noted: active = inhibition above about 11%; inactive = the rest.

`COc1ccc(CCNC(=O)C2CC(=O)N(C3CCCCC3)C2)cc1OC` (centres undefined) gave PLC-beta3 inh -2, ADAM17 inh 7, PLC-gamma1 inh 11*, HGIII-sPLA2 inh -6, ADAM10 inh -4, proKLK7 act -1, PLCg1 ctr -1 and PLCb3 confirm 0.
CC(=O)c1cccc(NC(=O)N2CCC(NC(=O)C3CCCCC3)CC2)c1 was read as PLC-beta3 inh 0, ADAM17 inh -2, PLC-gamma1 inh -2, HGIII-sPLA2 inh -3, ADAM10 inh 2 and proKLK7 act 0.
Cc1cc(C(=O)NNC(=S)NCC(C)C)cs1 was read as PLC-beta3 inh 13*, ADAM17 inh -18, PLC-gamma1 inh 0, HGIII-sPLA2 inh 14, ADAM10 inh 1, proKLK7 act 0, PLCg1 ctr -4 and PLCb3 confirm 14*.
Screening CC(C)C[C@@H]1COc2cccc(NCCO)c2S(=O)(=O)N1 returned PLC-beta3 inh -2, ADAM17 inh -6, PLC-gamma1 inh -4, HGIII-sPLA2 inh 7, ADAM10 inh -7 and proKLK7 act -1.
For C/C(=N\NC(=O)CSc1nnc(C)s1)c1ccc(O)cc1 the results were PLC-beta3 inh 10, ADAM17 inh 5, PLC-gamma1 inh 9.9*, HGIII-sPLA2 inh 5, ADAM10 inh 4, proKLK7 act 0, PLCg1 ctr 0 and PLCb3 confirm -2.
[O-]/C(=C(\C(=S)Nc1cccc2ccccc12)[n+]1cccc(CO)c1)c1ccc(Cl)s1 was read as PLC-beta3 inh -14, ADAM17 inh -8, PLC-gamma1 inh -16, HGIII-sPLA2 inh 1, ADAM10 inh -32 and proKLK7 act -2.
Screening CCN(CC(=O)Nc1cc(Cl)ccc1C)C(=O)C1CC1 returned PLC-beta3 inh 1, ADAM17 inh 0, PLC-gamma1 inh 14*, HGIII-sPLA2 inh 3, ADAM10 inh 5, proKLK7 act 0, PLCg1 ctr -8 and PLCb3 confirm -4.
Screening CN(CC(=O)Nc1ccccc1Cl)C(=O)CSc1nncs1 returned PLC-beta3 inh 0, ADAM17 inh 7, PLC-gamma1 inh 10*, HGIII-sPLA2 inh 3, ADAM10 inh 1, proKLK7 act 0, PLCg1 ctr -1 and PLCb3 confirm 0.
N#Cc1cc(-c2ccccc2)nnc1Oc1ccccc1 was read as PLC-beta3 inh -2, ADAM17 inh -6, PLC-gamma1 inh 13*, HGIII-sPLA2 inh 5, ADAM10 inh 3, proKLK7 act 0, PLCg1 ctr -7 and PLCb3 confirm -4.
S=C(NCCN1CCCCC1)Nc1ccccc1 was read as PLC-beta3 inh 3, ADAM17 inh -37, PLC-gamma1 inh 10*, HGIII-sPLA2 inh 10, ADAM10 inh 5, proKLK7 act -1, PLCg1 ctr -7 and PLCb3 confirm -3.
For CC1CCN(C(=O)Cn2c(=O)n(CCCC(=O)NCc3ccco3)c(=O)c3sccc32)CC1 the results were PLC-beta3 inh -2, ADAM17 inh 3, PLC-gamma1 inh 13*, HGIII-sPLA2 inh 3, ADAM10 inh -4, proKLK7 act 1, PLCg1 ctr -7 and PLCb3 confirm -2.
For CCCC(=O)OC[C@H]1CN(C2CCCC2)S(=O)(=O)c2c(Oc3ccccc3)cccc2O1 the results were PLC-beta3 inh 1, ADAM17 inh 2, PLC-gamma1 inh 0, HGIII-sPLA2 inh -7, ADAM10 inh -1 and proKLK7 act 0.
For CCOc1ccc(N2C(=O)CC(S/C(N)=N/N=C/c3cccs3)C2=O)cc1 (centres undefined) the results were PLC-beta3 inh 5, ADAM17 inh 3, PLC-gamma1 inh 10*, HGIII-sPLA2 inh -5, ADAM10 inh 8, proKLK7 act -1, PLCg1 ctr 3 and PLCb3 confirm 6.
`CCOc1ccc(-c2c(C(=O)N/N=C/c3cccs3)nnn2-c2nonc2N)cc1` gave PLC-beta3 inh -17, ADAM17 inh 4, PLC-gamma1 inh -2, HGIII-sPLA2 inh -10, ADAM10 inh 5 and proKLK7 act 0.
For CO[C@H]([C@H](C)/C=C/N(C)C=O)[C@@H](C)C(O)CC[C@H](C)[C@H](O)[C@H](C)[C@H]1OC(=O)/C=C/C(C)=C/C[C@H](O)C[C@@H]2C=CC[C@@H](C[C@H](OC)[C@@]3(CO3)[C@@H](OC)C[C@@H](OC)[C@@H]1C)O2 (some centres undefined) the results were PLC-beta3 inh -5, ADAM17 inh -5, PLC-gamma1 inh 2, HGIII-sPLA2 inh -16 and ADAM10 inh 3.
CCCC(=O)NC(c1ccco1)c1cc([N+](=O)[O-])c2cccnc2c1O (centres undefined) was read as PLC-beta3 inh 4, ADAM17 inh 7, PLC-gamma1 inh 14*, HGIII-sPLA2 inh 11, ADAM10 inh 12, proKLK7 act 0, PLCg1 ctr 0 and PLCb3 confirm -4.
`CN(Cc1ccccc1)C(=O)c1ccc(NC(=O)Cc2ccc(NC(=O)C3CCCN(C(=O)C4CCC4)C3)cc2)cc1` (centres undefined) gave PLC-beta3 inh -2, ADAM17 inh 0, PLC-gamma1 inh 1, HGIII-sPLA2 inh -16, ADAM10 inh 2 and proKLK7 act 0.
Screening CCN1C(=O)c2cccc3c(S(=O)(=O)NCc4ccco4)ccc1c23 returned PLC-beta3 inh inactive, ADAM17 inh -56, PLC-gamma1 inh inactive, HGIII-sPLA2 inh -6, ADAM10 inh -175 and proKLK7 act 3.
For O=C(NN1C(=O)CSC1=S)C(=O)NN1C(=O)CSC1=S the results were PLC-beta3 inh -6, ADAM17 inh 4, PLC-gamma1 inh 44*, HGIII-sPLA2 inh 2, ADAM10 inh 12, proKLK7 act 1, PLCg1 ctr 71* and PLCb3 confirm -5.
COC(=O)C[C@@H]1CC[C@@H]2[C@H](COc3ccc(NC(=O)c4cccc(OC)c4)cc3C(=O)N2C)O1 was read as PLC-beta3 inh 0, ADAM17 inh 1, PLC-gamma1 inh -1, HGIII-sPLA2 inh 5, ADAM10 inh -3 and proKLK7 act 0.
